Laboratory results: the supplement of paper PMC3414501
Where a name gives a salt, the structure may show the parent alone. A number with no mark means an inactive call.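 Rule for the calls: active = HIS4 sensitivity z-score above 5 vs DMSO controls; inactive = score 5 or below.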

Tested on: S. cerevisiae NKY1551 his4x/his4B, sporulating
Test: HIS4 meiotic recombination assay sensitivity score (z-score vs DMSO controls); higher = stronger inhibition of sporulation/recombination, active = hit call of the paper
Conditions: stock concentration (mM, diluted 1:100): 7.6
Method: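 NIH Clinical Collection compounds were added 1:100 from stock (about 100 µM final) to S. cerevisiae. Growth: average doubling time (AvgG) over 24 h of BY4741 (wild-type) or AD1-9 (drug-efflux-pump deficient) in rich media. HIS4: the his4x/his4B heteroallelic recombination reporter strain (SK1) was sporulated 5 h with compound at 30°C, then colony density was read on -his plates after 48 h. Sensitivity score = (compound − mean of 8 DMSO controls)/SD of DMSO controls. Hit cutoffs are >2 for growth and >5 for sporulation.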

Structure (SMILES) | HIS4 meiotic recombination assay sensitivity score
CN1CC[C@]23CCCC[C@H]2[C@H]1Cc1ccc(O)cc13 [Levorphanol tartrate] | -1.13

Same assay, conditions: stock concentration (mM, diluted 1:100): 7.7

Structure (SMILES) | HIS4 meiotic recombination assay sensitivity score
CCC(COC(=O)c1cc(OC)c(OC)c(OC)c1)(c1ccccc1)N(C)C (stereo not given) [Trimebutine maleate] | -1.28

Same assay, conditions: stock concentration (mM, diluted 1:100): 8.2

Structure (SMILES) | HIS4 meiotic recombination assay sensitivity score
COc1ccc2c(c1)[C@]13CCCC[C@@H]1[C@H](C2)N(C)CC3 [Dextromethorphan hydrobromide] | 5.52 (active)

Same assay, conditions: stock concentration (mM, diluted 1:100): 8.7

Structure (SMILES) | HIS4 meiotic recombination assay sensitivity score
CC(=O)O[C@H]1C[C@@H]2CC[C@@H]3[C@H](CC[C@@]4(C)[C@H]3C[C@H]([N+]3(C)CCCCC3)[C@@H]4OC(C)=O)[C@@]2(C)C[C@@H]1[N+]1(C)CCCCC1 [Pancuronium] | -0.44

Same assay, conditions: stock concentration (mM, diluted 1:100): 8.9

Structure (SMILES) | HIS4 meiotic recombination assay sensitivity score
COc1ccc(C(CN(C)C)C2(O)CCCCC2)cc1 (stereo not given) [Venlafaxine hydrochloride] | 1

Same assay, conditions: stock concentration (mM, diluted 1:100): 9

Structure (SMILES) | HIS4 meiotic recombination assay sensitivity score
Cc1ncc2n1-c1ccc(Cl)cc1C(c1ccccc1F)=NC2 [Midazolam hydrochloride] | 4.65

Same assay, conditions: stock concentration (mM, diluted 1:100): 9.9

Structure (SMILES) | HIS4 meiotic recombination assay sensitivity score
CCCCCCCCCOc1ccc2[nH]cc(CCN)c2c1 [5-Nonyloxytryptamine] | -2.09

Same assay, conditions: stock concentration (mM, diluted 1:100): 10

Structure (SMILES) | HIS4 meiotic recombination assay sensitivity score
COc1ccc(CCN)cc1OC [Homoveratrylamine] | -1.74
CS(=O)(=O)Nc1ccc(Cc2noc(-c3ccc4[nH]cc(CCN)c4c3)n2)cc1 | -0.76
CCCCC/C=C\C/C=C\C/C=C\C/C=C\CCCC(=O)Nc1ccc(O)cc1 | -0.8
Cc1nnc2n1-c1ccc(Cl)cc1C(c1ccccc1)=NC2 [Alprazolam] | 1.57
C[C@]12Cc3c[nH]nc3C[C@@H]1CC[C@@H]1[C@@H]2CC[C@@]2(C)[C@H]1CC[C@]2(C)O [Stanozolol] | -0.39
FC(F)(F)c1cccc(N2CCNCC2)c1 | 8.84 (active)
CN1C(=O)CN=C(c2ccccc2)c2cc(Cl)ccc21 [Diazepam] | 2.18
CC(C)CC(N(C)C)C1(c2ccc(Cl)cc2)CCC1 (stereo not given) [Sibutramine hydrochloride] | 0.96
COc1cccc(C2(O)CCCCC2CN(C)C)c1 (stereo not given) [Tramadol] | -2.65
CCCN1C[C@H](CSC)C[C@@H]2c3cccc4[nH]cc(c34)C[C@H]21 [Pergolide mesylate] | -0.45
OC1CCCCC1N1CCC(c2ccccc2)CC1 (stereo not given) [Vesamicol hydrochloride] | -0.31
CNC(=O)Oc1ccc2c(c1)[C@]1(C)CCN(C)[C@@H]1N2C [Physostigmine] | -0.16
c1ccc2c3c([nH]c2c1)CNCC3 [Tryptoline] | -3.38
C[C@H]1CCC[C@H](O)CCCCCc2cc(O)cc(O)c2C(=O)O1 [Zeranol] | -1.27
N=C(NCc1ccc(Cl)cc1)SCCCc1c[nH]cn1 [Clobenpropit] | -0.07
CNC1CC(c2ccc(Cl)c(Cl)c2)c2ccccc21 (stereo not given) [Indatraline] | -0.83
CCN(CC)CCOC(=O)C(O)(c1ccccc1)c1ccccc1 [Benactyzine hydrochloride] | -0.53
COc1cc2c(cc1OC)[C@@]13CCN4CC5=CCO[C@H]6CC(=O)N2[C@H]1[C@H]6[C@H]5C[C@H]43 [Brucine] | 0.05
O=C1CN=C(c2ccccc2)c2cc([N+](=O)[O-])ccc2N1 [Nitrazepam] | -0.13
c1ccc2c(c1)Nc1ccccc1S2 [Phenothiazine] | 2.62
CN1C(=O)COc2c(C(=O)NC3CN4CCC3CC4)cc(Cl)cc21 (stereo not given) [Azasetron] | 1.08
O=C(O)C(Cl)Cl [Dichloroacetic acid] | -0.62
COc1cc(N)c(Cl)cc1C(=O)NC1CN2CCC1CC2 (stereo not given) [Zacopride] | -2.43
O=c1c2ccccc2[se]n1-c1ccccc1 [Ebselen] | -0.37
C[C@]12CC[C@H]3[C@@H](CCC4=CC(=O)CC[C@@]43C)[C@@H]1CC[C@@H]2O [Testosterone] | -0.83
c1ccc(Cn2ccnc2)cc1 [1-Benzylimidazole] | -0.23
CC[C@@H]1C=CC=CC[C@H](C)[C@@H](O)[C@@H](C)C(=O)[C@H](C)[C@@H](O)[C@H](C)C(=O)[C@H](C)[C@@H](O)[C@H](C)C=CC(=O)O[C@H]2[C@@H](C)[C@@H](CC1)O[C@@]1(CC[C@@H](C)[C@@H](C[C@H](C)O)O1)[C@@H]2C [Oligomycin c] | 0.21

Same assay, conditions: stock concentration (mM, diluted 1:100): 10.1

Structure (SMILES) | HIS4 meiotic recombination assay sensitivity score
C=C(C)CN1CC[C@]23c4c5ccc(O)c4O[C@H]2c2[nH]c4ccccc4c2C[C@@]3(O)C1C5 | 3.9
C[C@]12CCC(=O)C[C@@H]1CC[C@@H]1[C@@H]2CC[C@@]2(C)[C@H]1CC[C@]2(C)O [Mestanolone] | -0.62
CC(NC(C)(C)C)C(=O)c1cccc(Cl)c1 (stereo not given) [Amfebutamone hydrochloride] | -0.33
CC[C@@H](C(N)=O)N1CCCC1=O [Levetiracetam] | -0.77

Same assay, conditions: stock concentration (mM, diluted 1:100): 11.3

Structure (SMILES) | HIS4 meiotic recombination assay sensitivity score
CC(C)CC(N(C)C)C1(c2ccc(Cl)cc2)CCC1 (stereo not given) [Sibutramine] | 1.61

Same assay, conditions: stock concentration (mM, diluted 1:100): 19.9

Structure (SMILES) | HIS4 meiotic recombination assay sensitivity score
Cc1ccc(-c2nc3ccc(C)cn3c2CC(=O)N(C)C)cc1 [Zolpidem tartrate] | 0.04
